The supplement of paper PMC11482750
± gives the standard deviation of the averaged measurements.

compound: O=C/C=C/c1ccccc1 [cinnamaldehyde]; experiment: control-subtracted net OSN firing rate; higher = stronger neuronal activation; conditions: odorant dilution (vol/vol): 1/100
Method in brief: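 Single sensillum recordings were taken from palp or antennal olfactory sensory neurons of 1–5-day-old fed females of Scaptomyza species or of D. melanogaster wild-type, mutant or at1 empty-neuron lines expressing Or42a homologs. Odorants (1:100 vol/vol in mineral oil or dimethyl sulfoxide) were pulsed for 1 s into 16 ml/min filtered air. Replicate means are given of spikes counted over 0.5 s from 0.2 s after onset, after background subtraction, doubling and solvent correction.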

| Target | control-subtracted net OSN firing rate |
| --- | --- |
| S. montana pb1a-like | 17 ± 9 spikes/s |
| Canton-S (D. melanogaster) pb1a | 7.11 ± 7.2 spikes/s |
| S. flava pb3a-like | -2 ± 10 spikes/s |
| Canton-S (D. melanogaster) pb3b | -1.67 ± 8.6 spikes/s |
| Canton-S (D. melanogaster) pb1b | 2.67 ± 9.5 spikes/s |
| S. hsui pb1b-like | 6 ± 16 spikes/s |
| S. hsui pb2b-like | 11 ± 9.8 spikes/s |
| S. pallida pb1a-like | 19.3 ± 13 spikes/s |
| Canton-S (D. melanogaster) pb2a | 4.29 ± 8.4 spikes/s |
| S. montana pb2b-like | 6.67 ± 12 spikes/s |
| S. flava pb2a-like | 0 ± 6.2 spikes/s |
| S. montana pb3a-like | -2.67 ± 16 spikes/s |
| S. montana pb2a-like | 13.7 ± 10 spikes/s |
| S. pallida pb2a-like | 6.67 ± 4.8 spikes/s |
| S. flava pb3b-like | 4.33 ± 16 spikes/s |
| S. pallida pb3a-like | 1 ± 8.3 spikes/s |
| S. pallida pb2b-like | 8.33 ± 7.4 spikes/s |
| S. hsui pb2a-like | 2.67 ± 8.2 spikes/s |
| S. flava pb2b-like | -1.33 ± 7.1 spikes/s |
| Canton-S (D. melanogaster) pb3a | 0 ± 8.4 spikes/s |
| S. flava pb1a-like | 16.7 ± 17 spikes/s |
| S. flava pb1b-like | 1.33 ± 17 spikes/s |
| S. montana pb3b-like | -1.67 ± 8.2 spikes/s |
| S. montana pb1b-like | 4 ± 5.4 spikes/s |
| S. pallida pb3b-like | -6.67 ± 18 spikes/s |
| Canton-S (D. melanogaster) pb2b | 5.14 ± 12 spikes/s |
| S. hsui pb1a-like | 12.7 ± 16 spikes/s |
| S. hsui pb3a-like | 6.33 ± 9.9 spikes/s |
| S. hsui pb3b-like | 2.67 ± 15 spikes/s |
| S. pallida pb1b-like | 4.67 ± 8.6 spikes/s |
